Laboratory results reported in PubChem BioAssay (EPA / NIEHS).
Where “and” joins values, the source holds several entries; their conditions need not be identical. Equal values may be shown once. Some structures have more than one record in an assay (separate samples or runs), and their calls can disagree. Calls of active or inactive are those of the source. Rule for the calls: active = hit-call score of the fitted dose curve at least 0.9, where 1 is the maximum; inactive = score below 0.9.

assay: ATG_VDRE_CIS: Attagene CIS-FACTORIAL HepG2 Assay for human Vitamin D Receptor Element (VDRE) (AID 2282968); details: HepG2 VDRE cis-reporter transcription, actives raise or lower the signal
Method in brief: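 Compounds were applied for 24 h to HepG2 cells transfected with promoter-regulated reporter units. Total RNA was reverse-transcribed, and reporter amplicons were fluorescently labelled and sized by capillary electrophoresis.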

Structure (SMILES) | outcome | AC50
O=C(O)C(F)(OC(F)(F)C(F)(OC(F)(F)C(F)(OC(F)(F)C(F)(F)C(F)(F)F)C(F)(F)F)C(F)(F)F)C(F)(F)F (centres undefined) | inactive | –
O=C(O)C(F)(F)C(F)(F)C(F)(F)C(F)(F)C(F)(F)C(F)(F)C(F)(F)C(F)(F)Cl | – | 49.3 µM (active) and 67.4 µM (active)
c1ccc(-c2ccccc2-c2ccccc2)cc1 | inactive | –
CNC(=S)NC | inactive | –
OCCCC(F)(F)C(F)(F)C(F)(F)C(F)(F)C(F)(F)C(F)(F)C(F)(F)F | inactive | 150 µM (active)
CCN(CC)c1ccc2c(C)cc(=O)oc2c1 | – | 9.28 µM (active)
O=C(O)C(F)(F)C(F)(F)C(F)(F)C(F)(F)C(F)(F)C(F)(F)C(F)(F)C(F)(F)C(F)(F)C(F)(F)C(F)(F)C(F)(F)C(F)(F)F | inactive | –
FC(F)(F)C(F)(F)C(F)(F)C(F)(F)CCI | inactive | –
C=CC(=O)OCC(F)(F)C(F)(F)C(F)(F)C(F)(F)C(F)(F)C(F)(F)C(F)(F)F | inactive | –
C#C[C@]1(O)CC[C@H]2[C@@H]3CCc4cc(OC)ccc4[C@H]3CC[C@@]21C | – | 0.921 µM (active)
O=C(O)C(F)(F)C(F)(F)OC(F)(F)F | inactive | –
CCCCCCCCCCCCCCCC[N+](C)(C)Cc1ccccc1 | inactive | –
CCO[Si](CCC(F)(F)C(F)(F)C(F)(F)C(F)(F)C(F)(F)C(F)(F)F)(OCC)OCC | inactive | –
c1ccc(B(c2ccccc2)c2ccccc2)cc1 | – | 20.7 µM (active)
C=C(C)C(=O)OCCC(F)(F)C(F)(F)C(F)(F)C(F)(F)C(F)(C(F)(F)F)C(F)(F)F | inactive | –
COC(=O)C1CCC(C(=O)OC)CC1 (centres undefined) | inactive | –
CC(C)OC(=O)c1ccccc1C(=O)OC(C)C | – | 14.2 µM (active)

Structure (SMILES) | outcome | AC50
CCCCCCC(C)OC(=O)CCCCC(=O)OC(C)CCCCCC (centres undefined) | inactive | –
C=CC(F)(F)C(F)(F)C(F)(F)C(F)(F)C(F)(F)C(F)(F)C(F)(F)C(F)(F)F | inactive | –
C(=C(c1ccccc1)c1ccccc1)c1ccccc1 | inactive | –
O=C(O)C(F)(F)C(F)(F)C(F)(F)F | inactive | –
OC[C@@H](O)[C@@H](O)[C@H](O)[C@@H](O)CO | inactive | –
O=C(OCCOCCOCCOC(=O)c1ccccc1)c1ccccc1 | inactive | –
OCC(F)(F)C(F)(F)C(F)(F)F | inactive | –
O=C(CC(=O)C(F)(F)C(F)(F)F)C(F)(F)F | inactive | –
Oc1ccc(Nc2ccccc2)cc1 | – | 56.3 µM (active)
COC(=O)CCC(F)(F)C(F)(F)C(F)(F)C(F)(F)F | inactive | –
CCCCCCCOC(=O)c1ccccc1C(=O)OCCCCCCC | inactive | –
OCC(F)(F)C(F)(F)C(F)(F)C(F)(F)C(F)(F)C(F)F | inactive | –
FC(F)(F)C(F)(F)C(F)(F)C(F)(F)C(F)(F)C(F)(F)CC1CO1 (centres undefined) | inactive | –
CC/C=C\CCOC(=O)c1ccccc1 | inactive | –
CS(C)(=O)=O | inactive | –
C=CC(F)(F)C(F)(F)C(F)(F)C(F)(F)C(F)(F)C(F)(F)C(F)(F)C(F)(F)C=C | inactive | –
